Only some compounds are listed: those with a hit (about 3.9% of all), similar ones and a draw of the others.
PLC-beta3 inh: human PLC-beta3 inhibitors, primary screen, biochemical, fluorescence. actives 0.18% (n = 370,000). inhibition, % at 12.2 µM. 1-phosphatidylinositol 4,5-bisphosphate phosphodiesterase beta-3 (Homo sapiens), Q01970. Purified PLC-beta3, fluorogenic substrate;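 further: 0% = median of compound wells on plate and 100% = full blocker control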
Target sequence (Q01970 whole entry, looked up): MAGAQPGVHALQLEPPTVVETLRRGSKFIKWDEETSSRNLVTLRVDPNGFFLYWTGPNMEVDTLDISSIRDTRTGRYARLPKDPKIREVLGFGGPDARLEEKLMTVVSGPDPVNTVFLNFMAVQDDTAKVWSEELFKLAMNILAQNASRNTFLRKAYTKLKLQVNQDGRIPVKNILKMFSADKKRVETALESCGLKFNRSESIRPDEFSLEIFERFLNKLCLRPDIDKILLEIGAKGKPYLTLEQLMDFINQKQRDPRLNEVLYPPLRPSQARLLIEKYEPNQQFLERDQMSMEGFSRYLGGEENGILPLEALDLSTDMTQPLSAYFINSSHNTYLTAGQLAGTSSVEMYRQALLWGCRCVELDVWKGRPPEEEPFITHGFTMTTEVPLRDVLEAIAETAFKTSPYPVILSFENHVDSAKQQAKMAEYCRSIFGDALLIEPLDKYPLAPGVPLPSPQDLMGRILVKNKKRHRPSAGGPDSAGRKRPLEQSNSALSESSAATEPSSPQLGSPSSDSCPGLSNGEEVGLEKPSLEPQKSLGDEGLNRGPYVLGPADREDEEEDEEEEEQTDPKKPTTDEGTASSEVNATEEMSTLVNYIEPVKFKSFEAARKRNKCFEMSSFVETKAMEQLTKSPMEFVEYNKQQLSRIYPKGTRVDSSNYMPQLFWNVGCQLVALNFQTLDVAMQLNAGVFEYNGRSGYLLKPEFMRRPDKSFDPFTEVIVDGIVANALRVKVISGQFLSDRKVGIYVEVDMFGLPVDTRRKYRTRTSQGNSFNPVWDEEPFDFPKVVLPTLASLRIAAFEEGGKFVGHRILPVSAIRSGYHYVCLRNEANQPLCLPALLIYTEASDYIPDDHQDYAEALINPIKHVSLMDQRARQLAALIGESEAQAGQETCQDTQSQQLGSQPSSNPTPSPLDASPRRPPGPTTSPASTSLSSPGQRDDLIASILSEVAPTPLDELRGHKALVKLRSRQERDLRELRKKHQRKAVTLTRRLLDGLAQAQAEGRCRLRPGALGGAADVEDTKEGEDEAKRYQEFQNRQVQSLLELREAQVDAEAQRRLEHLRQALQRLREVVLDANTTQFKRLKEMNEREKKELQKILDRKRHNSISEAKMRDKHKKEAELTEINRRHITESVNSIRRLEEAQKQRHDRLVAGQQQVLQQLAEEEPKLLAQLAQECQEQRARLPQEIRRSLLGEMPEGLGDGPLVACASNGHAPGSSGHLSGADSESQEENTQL
AHR act: AHR activators, primary screen, cell-based, luminescence, luciferase reporter, human; Aryl hydrocarbon receptor (Homo sapiens), P35869; activation, % at 5 µM; AHR-responsive luciferase reporter cells; actives 2.5% (n = 320,000); in the data active means activation above about 47%;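 further: 0% = vehicle wells and 100% = reference agonist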
PLCg1 inh: PLC-gamma1 enzyme inhibitors, primary screen, biochemical, fluorescence, purified enzyme; AID 720700, 2013; inhibition, % at 12.2 µM; actives 0.84% (n = 370,000); fluorogenic substrate; 1-phosphatidylinositol 4,5-bisphosphate phosphodiesterase gamma-1 (Homo sapiens), P19174; in the data active means inhibition above about 9.5%
HIF activator: HIF pathway transcriptional activators, primary screen, cell-based, U2OS HRE-luciferase, luminescence; U2OS HRE-luciferase reporter; normalized: DMSO 0%, desferrioxamine 100%; activation, % at 7.5 µM (by protocol); actives 0.32% (n = 300,000); AID 1910, 2009;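 active means mean activation of at least 10% of the iron chelator positive control signal, with at least half of replicates also reaching 10%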
CR mimetic SO: reduction of superoxide in aged yeast, primary screen, HTS; S. cerevisiae aged cells, superoxide DHE fluorescence; hits give low values; superoxide response (% of plate mean), % at 10 µM; actives 0.18% (n = 330,000); AID 2690, 2010;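 active means superoxide response under a set limit, about three screen SD below normal, cut at about 65% in these data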;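 further: yeast aged for seven days with compound at 30 °C before DHE staining; 100% = average MFI of all compound-treated wells on the plate with controls excluded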
HGIII-sPLA2 inh: human group III sPLA2 inhibitors, primary screen, biochemical, QFRET, BODIPY PC-A2 liposome substrate | actives 0.56% (n = 370,000) | QFRET BODIPY PC-A2 liposome hydrolysis, fluorescence | inhibition, % at 12.2 µM | Group 3 secretory phospholipase A2 (Homo sapiens), Q9NZ20;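 active means inhibition above mean plus 3 SD of compounds lying within the high and low control bounds, cut at about 19% in these data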;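 further: 0% = median of test compound wells and 100% = no enzyme DMSO wells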
PLCg1 ctr: PLC-gamma1 enzyme inhibitors, counter-screen for PLC-beta3 inhibitor project, biochemical, fluorescence; shares compounds with PLCg1 inh; purified PLC-gamma1, fluorogenic substrate; inhibition, % at 12.3 µM; actives 3.1% (n = 3,300); AID 743258, 2014; in the data active means inhibition above about 9.5%
PLCbeta3 conf: PLC-beta3 inhibitor confirmation, biochemical, fluorescence, purified enzyme; shares compounds with PLCg1 inh; fluorogenic substrate fluorescence; inhibition, % at 12.3 µM; actives 1% (n = 3,300)
The depositor's hits bear a star. Unless noted, no stated cut-off is given here; in the data, active means inhibition above about 11%; inactive means the rest.

Results for O=C(CN(Cc1ccc(F)cc1)S(=O)(=O)c1ccc(S(=O)(=O)N2CCOCC2)cc1)Nc1ccccc1 ?
PLC-beta3 inh: 11.1*; AHR act: -0.7; PLCg1 inh: 8.2; HIF activator: 0.2; CR mimetic SO: 98.8; HGIII-sPLA2 inh: -3.8; PLCg1 ctr: -5.2; PLCbeta3 conf: -2.2

What do the screens show for `CC(C)(C)OC(=O)C[C@H]1C/C=C\C[C@@H](CC(=O)N(CCO)Cc2ccccc2)C(=O)N2CCC[C@@H]2COC1=O`?
PLC-beta3 inh: 10.7*; AHR act: 0.5; PLCg1 inh: 0.1; CR mimetic SO: 95.1; HGIII-sPLA2 inh: 8.3; PLCg1 ctr: -5.4; PLCbeta3 conf: -2.3

How did CCOc1ccc(CCNC(=O)C2CCN(S(=O)(=O)N3CCCCC3)CC2)cc1OCC do in these assays?
PLC-beta3 inh: 2.4; AHR act: 0.4; PLCg1 inh: -0.1; HIF activator: -0.2; CR mimetic SO: 119.2; HGIII-sPLA2 inh: 0.1

How did CCOC(=O)c1csc(-c2sccc2Br)n1 do in these assays?
PLC-beta3 inh: 0.7; AHR act: 2.0; PLCg1 inh: 14.0*; HIF activator: 1.9; CR mimetic SO: 103.0; HGIII-sPLA2 inh: 4.2; PLCg1 ctr: -3.7; PLCbeta3 conf: -4.0

How did Cc1ccc(N(Cc2ccccc2F)S(C)(=O)=O)cc1C do in these assays?
PLC-beta3 inh: 2.2; AHR act: 2.0; PLCg1 inh: 3.3; HIF activator: -0.2; CR mimetic SO: 104.4; HGIII-sPLA2 inh: 0.0

What do the screens show for `O=C(O)c1ccccc1NS(=O)(=O)c1ccc(NNC(=S)Nc2ccc(OC(F)F)cc2)c([N+](=O)[O-])c1`?
PLC-beta3 inh: 3.6; PLCg1 inh: 14.2*; HIF activator: -0.4; HGIII-sPLA2 inh: -28.5; PLCg1 ctr: 16.9*; PLCbeta3 conf: -15.2

How did CC(CNC(=O)[C@@H](Cc1ccccc1)NC(=O)[C@H]1O[C@@H](n2cnc3c(=O)[nH]c(N)nc32)[C@H](O)[C@@H]1O)c1ccccc1 (stereo not given in full) do in these assays?
PLC-beta3 inh: 2.1; PLCg1 inh: -0.4; HGIII-sPLA2 inh: 1.5

What do the screens show for `O=C(c1c(F)cccc1F)N1CCN(c2ccccc2F)CC1`?
PLC-beta3 inh: 16.4*; AHR act: 3.3; PLCg1 inh: 4.7; HIF activator: -0.4; CR mimetic SO: 105.6; HGIII-sPLA2 inh: -1.8; PLCg1 ctr: -3.4; PLCbeta3 conf: -1.2

What do the screens show for `COc1ccc(NC(=S)N(Cc2ccc(C(=O)O)cc2)Cc2ccc(OC)c(OC)c2)cc1`?
PLC-beta3 inh: -1.3; AHR act: 4.6; PLCg1 inh: 2.4; HIF activator: 4.3; CR mimetic SO: 110.2; HGIII-sPLA2 inh: 4.4

How did CC(=O)c1cccc(NC(=O)c2ccc(N(Cc3ccccc3C)S(C)(=O)=O)cc2)c1 do in these assays?
PLC-beta3 inh: 0.2; AHR act: 19.3; PLCg1 inh: 5.6; HIF activator: -0.7; CR mimetic SO: 104.5; HGIII-sPLA2 inh: -63.1

What do the screens show for `O=C(O)C=C1C2CC3CC(C2)CC1C3`?
PLC-beta3 inh: 0.6; AHR act: 0.5; PLCg1 inh: 2.0; HIF activator: 0.2; CR mimetic SO: 89.1; HGIII-sPLA2 inh: 1.9

How did C[C@H](CO)N1C[C@H](C)[C@@H](CN(C)C(=O)c2ccncc2)OCc2cn(nn2)CCCC1=O do in these assays?
PLC-beta3 inh: 2.3; PLCg1 inh: -0.2; HGIII-sPLA2 inh: 0.1

Results for O=C(N/N=C/c1ccc(OC(=O)c2ccccc2)cc1)c1cccc(O)c1 ?
PLC-beta3 inh: 17.9*; AHR act: 2.8; PLCg1 inh: 13.1*; HIF activator: -0.1; CR mimetic SO: 102.0; HGIII-sPLA2 inh: -38.1; PLCg1 ctr: 10.6*; PLCbeta3 conf: 15.3*
